Data taken from PubChem BioAssay (NCATS).
Inconclusive results are not listed. A call without a number means that no potency is given here. Calls of active or inactive are those of the source. The call rests on the fitted dose curve; tested in HEK293 reporter line.

Experiment: qHTS for Inhibitors of the Functional Ribonucleoprotein Complex (vRNP) of Lassa (LASV) Arenavirus: LASV Primary Screen - GLuc reporter signal (AID 1347082); further: nearly all actives have a fitted effect of over 60% in size
Settings: LASV minigenome vRNP, Gaussia luciferase reporter; series mostly up to 57.5 µM

Row | SMILES | Potency
1 | COc1cc(/C=C/c2ccccc2)cc(OC)c1 | inactive
2 | CC/C=C\CCCCO | inactive
3 | COc1ccc([C@@H]2CC(=O)c3c(O)cc(O[C@@H]4OC(CO[C@@H]5OC(C)[C@H](O)[C@@H](O)[C@H]5O)[C@@H](O)[C@H](O)[C@H]4O)cc3O2)cc1O (stereo not given in full) | inactive
4 | CC12CCC(=O)C=C1CCC1C2CCC2(C)C(C(=O)CO)CC(O)C12 (stereo not given) | inactive
5 | COc1ccc(C(=O)OC2CC3CCC(C2)[N+]3(C)[O-])cc1OC (stereo not given) | inactive
6 | C/C=C1/C[C@@H](C)[C@@](C)(O)C(=O)OCC2=CCN3CC[C@@H](OC1=O)[C@@H]23 | inactive
7 | COc1ccc([C@@H]2CC(=O)c3c(O)cc(O[C@@H]4O[C@H](CO)[C@@H](O)[C@H](O)[C@H]4O[C@@H]4O[C@@H](C)[C@H](O)[C@@H](O)[C@H]4O)cc3O2)cc1 | inactive
8 | CO[C@H]1/C=C\O[C@@]2(C)Oc3c(C)c(O)c4c(O)c(c5c(nc6cc(C)ccn65)c4c3C2=O)NC(=O)C(C)=CC=C[C@H](C)[C@H](O)[C@@H](C)[C@@H](O)[C@@H](C)[C@H](OC(C)=O)[C@H]1C | inactive
9 | C=C1C(=O)O[C@H]2C[C@]3(C)C([C@@H](OC(=O)/C(C)=C/C)[C@H]12)[C@](C)(O)CC[C@H]3O (stereo not given in full) | inactive
10 | CN(CC=CC#CC(C)(C)C)Cc1cccc2ccccc12 | inactive
11 | CC(=O)OC1c2c(ccc3ccc(=O)oc23)OC(C)(C)C1OC(=O)CC(C)C (stereo not given) | inactive
12 | C/C1=C\[C@@H](O)C(C(C)C)C(OC(=O)c2ccc(O)cc2)C/C(C)=C/CC1 (stereo not given in full) | inactive
13 | COc1ccc2c(c1)OC[C@H]1c3cc4c(cc3O[C@@H]21)OCO4 | inactive
14 | CC1C(=O)OC2CCN3CC=C(COC(=O)C(C)(O)C1(C)O)C23 (stereo not given) | inactive
15 | CCOC(=O)c1cc(=O)[nH]c2ccccc12 | inactive
16 | CC1(C)C[C@H]2C3=CCC4[C@@]5(C)CC[C@H](O)C(C)(C)C5CC[C@@]4(C)[C@]3(C)[C@@H](O)[C@@H](O)[C@@]2(CO)[C@@H](O)[C@@H]1O (stereo not given in full) | inactive
17 | C[C@]12C=CC(=O)C=C1CC[C@@H]1[C@@H]2[C@@H](O)C[C@@]2(C)[C@@H]1CC[C@]2(O)C(=O)CO | inactive
18 | COc1cc2c(cc1OC)-c1cc3ccc4c(c3c[n+]1CC2)OCO4 | inactive
19 | N[C@H](C(=O)O)c1ccc(O)c(C(=O)O)c1 | inactive
20 | CC[C@H](C)C(=O)N[C@H]1CCCN1C(=O)/C=C/c1ccccc1 | inactive

Row | SMILES | Potency
21 | CCCCCCCCCCOC(C)=O | inactive
22 | C=C1C(=O)OC2C=C(C)CCC=C(C)CCC12 (stereo not given) | inactive
23 | CC(=O)O[C@H]1C[C@@]2(O)[C@@H](OC(=O)c3ccccc3)C3[C@@](C)([C@@H](O)C[C@H]4OC[C@@]34OC(C)=O)[C@@H](O)[C@H](OC(C)=O)C(=C1C)C2(C)C (stereo not given in full) | inactive
24 | CC(C)C(=O)OCCc1ccccc1 | inactive
25 | Cc1ccc(C(C)(C)O)cc1 | inactive
26 | O=C(/C=C/c1ccccc1)NCCc1cnc[nH]1 | inactive
27 | C=CCCC[C@@H]1OC(=O)CNC(=O)C([C@@H](C)CC)NC(=O)[C@@H]2CCCN2C(=O)C([C@@H](C)CC)OC(=O)[C@H](Cc2ccccc2)N(C)C(=O)[C@H](C(C)C)NC(=O)C1(C)C (stereo not given in full) | inactive
28 | NC(=O)Nc1ccc(Cl)c(Cl)c1 | inactive
29 | COc1cc2oc(=O)c3c4c(cc5ccc(c1CCN(C)C)c2c53)OCO4 | inactive
30 | C=C(C)C(O)CC/C(C)=C/Cc1c(O)ccc(C(=O)/C=C/c2ccc(O)cc2)c1O (stereo not given) | inactive
31 | COCCOCCOCCOCCOC | inactive
32 | N[C@@H](CCCCNC(=O)CCCC[C@@H]1SC[C@H]2NC(=O)N[C@H]12)C(=O)O | inactive
33 | c1ccc2c3c([nH]c2c1)C1(CCCCC1)NCC3 | inactive
34 | CC(=O)[C@@]1(O)CCC2C3CC[C@H]4C[C@@H](O)CC[C@]4(C)C3CC[C@@]21C (stereo not given in full) | inactive
35 | CC(C)N(CCCNC(=O)Nc1ccc(C(C)(C)C)cc1)C[C@H]1O[C@@H](n2cc(Br)c3c(N)ncnc32)[C@H](O)[C@H]1O | inactive
36 | CN1CC(=O)N2C(Cc3c([nH]c4ccccc34)[C@H]2c2ccc3c(c2)OCO3)C1=O (stereo not given in full) | inactive
37 | C/C=C1\NC(=O)[C@H](C)NC(=O)[C@@H](NC(=O)[C@H](Cc2ccc(O)cc2)NC(=O)[C@@H](NC(=O)/C(C)=C/C)C(C)C)[C@@H](C)OC(=O)[C@H](CC(C)C)NC(=O)[C@@H](CCC(=O)O)NC1=O | inactive
38 | COc1ccc(-c2coc3cc(O[C@@H]4O[C@H](CO)[C@@H](O)[C@H](O)[C@H]4O)c(OC)cc3c2=O)cc1 | inactive
39 | C#CCCC[C@@H]1OC(=O)CNC(=O)C([C@@H](C)CC)NC(=O)[C@@H]2CCCN2C(=O)C([C@@H](C)CC)OC(=O)[C@H](Cc2ccccc2)N(C)C(=O)[C@H](C(C)C)NC(=O)C1(C)C (stereo not given in full) | inactive
40 | Cc1cc(=O)c2c(O)c(O)ccc2o1 | inactive

Experiment: qHTS for Inhibitors of the Functional Ribonucleoprotein Complex (vRNP) of Lassa (LASV) Arenavirus: Viability assay - alamar blue signal for LASV Primary Screen (AID 1347083); further: nearly all actives have a fitted effect of over 80% in size
Settings: cell viability, alamar blue fluorescence (LASV minigenome counter-screen); series mostly up to 57.5 µM

Row | SMILES | Potency
41 | COc1cc(/C=C/c2ccccc2)cc(OC)c1 | inactive
42 | CC/C=C\CCCCO | inactive
43 | COc1ccc([C@@H]2CC(=O)c3c(O)cc(O[C@@H]4OC(CO[C@@H]5OC(C)[C@H](O)[C@@H](O)[C@H]5O)[C@@H](O)[C@H](O)[C@H]4O)cc3O2)cc1O (stereo not given in full) | inactive
44 | CC12CCC(=O)C=C1CCC1C2CCC2(C)C(C(=O)CO)CC(O)C12 (stereo not given) | inactive
45 | COc1ccc(C(=O)OC2CC3CCC(C2)[N+]3(C)[O-])cc1OC (stereo not given) | inactive
46 | C/C=C1/C[C@@H](C)[C@@](C)(O)C(=O)OCC2=CCN3CC[C@@H](OC1=O)[C@@H]23 | inactive
47 | COc1ccc([C@@H]2CC(=O)c3c(O)cc(O[C@@H]4O[C@H](CO)[C@@H](O)[C@H](O)[C@H]4O[C@@H]4O[C@@H](C)[C@H](O)[C@@H](O)[C@H]4O)cc3O2)cc1 | inactive
48 | CO[C@H]1/C=C\O[C@@]2(C)Oc3c(C)c(O)c4c(O)c(c5c(nc6cc(C)ccn65)c4c3C2=O)NC(=O)C(C)=CC=C[C@H](C)[C@H](O)[C@@H](C)[C@@H](O)[C@@H](C)[C@H](OC(C)=O)[C@H]1C | inactive
49 | C=C1C(=O)O[C@H]2C[C@]3(C)C([C@@H](OC(=O)/C(C)=C/C)[C@H]12)[C@](C)(O)CC[C@H]3O (stereo not given in full) | inactive
50 | CN(CC=CC#CC(C)(C)C)Cc1cccc2ccccc12 | inactive
51 | CC(=O)OC1c2c(ccc3ccc(=O)oc23)OC(C)(C)C1OC(=O)CC(C)C (stereo not given) | inactive
52 | C/C1=C\[C@@H](O)C(C(C)C)C(OC(=O)c2ccc(O)cc2)C/C(C)=C/CC1 (stereo not given in full) | inactive
53 | COc1ccc2c(c1)OC[C@H]1c3cc4c(cc3O[C@@H]21)OCO4 | inactive
54 | CC1C(=O)OC2CCN3CC=C(COC(=O)C(C)(O)C1(C)O)C23 (stereo not given) | inactive
55 | CCOC(=O)c1cc(=O)[nH]c2ccccc12 | inactive
56 | CC1(C)C[C@H]2C3=CCC4[C@@]5(C)CC[C@H](O)C(C)(C)C5CC[C@@]4(C)[C@]3(C)[C@@H](O)[C@@H](O)[C@@]2(CO)[C@@H](O)[C@@H]1O (stereo not given in full) | inactive
57 | C[C@]12C=CC(=O)C=C1CC[C@@H]1[C@@H]2[C@@H](O)C[C@@]2(C)[C@@H]1CC[C@]2(O)C(=O)CO | inactive
58 | COc1cc2c(cc1OC)-c1cc3ccc4c(c3c[n+]1CC2)OCO4 | inactive
59 | N[C@H](C(=O)O)c1ccc(O)c(C(=O)O)c1 | inactive
60 | CC[C@H](C)C(=O)N[C@H]1CCCN1C(=O)/C=C/c1ccccc1 | inactive

Row | SMILES | Potency
61 | CCCCCCCCCCOC(C)=O | inactive
62 | C=C1C(=O)OC2C=C(C)CCC=C(C)CCC12 (stereo not given) | inactive
63 | CC(=O)O[C@H]1C[C@@]2(O)[C@@H](OC(=O)c3ccccc3)C3[C@@](C)([C@@H](O)C[C@H]4OC[C@@]34OC(C)=O)[C@@H](O)[C@H](OC(C)=O)C(=C1C)C2(C)C (stereo not given in full) | inactive
64 | CC(C)C(=O)OCCc1ccccc1 | inactive
65 | Cc1ccc(C(C)(C)O)cc1 | inactive
66 | O=C(/C=C/c1ccccc1)NCCc1cnc[nH]1 | inactive
67 | C=CCCC[C@@H]1OC(=O)CNC(=O)C([C@@H](C)CC)NC(=O)[C@@H]2CCCN2C(=O)C([C@@H](C)CC)OC(=O)[C@H](Cc2ccccc2)N(C)C(=O)[C@H](C(C)C)NC(=O)C1(C)C (stereo not given in full) | inactive
68 | NC(=O)Nc1ccc(Cl)c(Cl)c1 | inactive
69 | COc1cc2oc(=O)c3c4c(cc5ccc(c1CCN(C)C)c2c53)OCO4 | inactive
70 | C=C(C)C(O)CC/C(C)=C/Cc1c(O)ccc(C(=O)/C=C/c2ccc(O)cc2)c1O (stereo not given) | inactive
71 | COCCOCCOCCOCCOC | inactive
72 | N[C@@H](CCCCNC(=O)CCCC[C@@H]1SC[C@H]2NC(=O)N[C@H]12)C(=O)O | inactive
73 | c1ccc2c3c([nH]c2c1)C1(CCCCC1)NCC3 | inactive
74 | CC(=O)[C@@]1(O)CCC2C3CC[C@H]4C[C@@H](O)CC[C@]4(C)C3CC[C@@]21C (stereo not given in full) | inactive
75 | CC(C)N(CCCNC(=O)Nc1ccc(C(C)(C)C)cc1)C[C@H]1O[C@@H](n2cc(Br)c3c(N)ncnc32)[C@H](O)[C@H]1O | inactive
76 | CN1CC(=O)N2C(Cc3c([nH]c4ccccc34)[C@H]2c2ccc3c(c2)OCO3)C1=O (stereo not given in full) | inactive
77 | C/C=C1\NC(=O)[C@H](C)NC(=O)[C@@H](NC(=O)[C@H](Cc2ccc(O)cc2)NC(=O)[C@@H](NC(=O)/C(C)=C/C)C(C)C)[C@@H](C)OC(=O)[C@H](CC(C)C)NC(=O)[C@@H](CCC(=O)O)NC1=O | inactive
78 | COc1ccc(-c2coc3cc(O[C@@H]4O[C@H](CO)[C@@H](O)[C@H](O)[C@H]4O)c(OC)cc3c2=O)cc1 | inactive
79 | C#CCCC[C@@H]1OC(=O)CNC(=O)C([C@@H](C)CC)NC(=O)[C@@H]2CCCN2C(=O)C([C@@H](C)CC)OC(=O)[C@H](Cc2ccccc2)N(C)C(=O)[C@H](C(C)C)NC(=O)C1(C)C (stereo not given in full) | inactive
80 | Cc1cc(=O)c2c(O)c(O)ccc2o1 | inactive
